From PubChem BioAssay (Tox21)
Values joined by “and” are separate entries in the source; they are usually repeats but may differ in a detail not shown here. Equal values may be shown once. Some compounds were tested as several samples or in several runs, with calls that do not always agree. Active and inactive are the calls of the source. Unless noted, calls come from the whole dose curve; as a rule, active = well fitted curve in the direction sought with a large enough effect in the repeat runs; inconclusive = weak or mixed curves; inactive = no such curve, though single readings can be large; an effect the other way counts as inactive or inconclusive.

What was measured:
[1] = qHTS assay to identify small molecule antagonists of the thyroid receptor (TR) signaling pathway - cell viability counter screen (AID 743064); note: nearly all actives have a fitted effect of over 50% in size; note: potency is the fitted concentration of half-maximal effect
How it was run: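 GH3.TRE-Luc cells, 4 h pre-plating; cpd + T3 1 nM final; 37 °C 23.5 h; CellTiter-Fluor 30 min; fluorescence read.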

[2] = qHTS assay to identify small molecule antagonists of the thyroid receptor (TR) signaling pathway (AID 743065); note: nearly all actives have a fitted effect of over 55% in size; note: potency is the fitted concentration of half-maximal effect
How it was run: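 GH3.TRE-Luc rat pituitary cells carrying two TR response elements driving luciferase were plated for 4 h, given compound plus 1 nM T3 (final), and incubated 23.5 h at 37 C. ONE-Glo luminescence measured reporter inhibition; CellTiter-Fluor fluorescence tracked cytotoxicity.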

[3] = test system: thyroid hormone receptor (rat, GH3 cells); experiment: qHTS assay to identify small molecule agonists of the thyroid receptor (TR) signaling pathway (AID 743066; calls by dose curve)
[4] = target: Estrogen receptor (Homo sapiens) (UniProt P03372); experiment: qHTS assay to identify small molecule antagonists of the estrogen receptor alpha (ER-alpha) signaling pathway (AID 743069; active = well fitted curve in the direction sought with a large enough effect in the signal ratio in the repeat runs, not every such curve was filed as active; inconclusive = weak or mixed curves, or effect the other way; inactive = no such curve, though single readings can be large or run the other way; the % refers to the signal ratio; note: potency is the fitted concentration of half-maximal effect)
Chain of Estrogen receptor (Homo sapiens) (P03372 whole entry, looked up): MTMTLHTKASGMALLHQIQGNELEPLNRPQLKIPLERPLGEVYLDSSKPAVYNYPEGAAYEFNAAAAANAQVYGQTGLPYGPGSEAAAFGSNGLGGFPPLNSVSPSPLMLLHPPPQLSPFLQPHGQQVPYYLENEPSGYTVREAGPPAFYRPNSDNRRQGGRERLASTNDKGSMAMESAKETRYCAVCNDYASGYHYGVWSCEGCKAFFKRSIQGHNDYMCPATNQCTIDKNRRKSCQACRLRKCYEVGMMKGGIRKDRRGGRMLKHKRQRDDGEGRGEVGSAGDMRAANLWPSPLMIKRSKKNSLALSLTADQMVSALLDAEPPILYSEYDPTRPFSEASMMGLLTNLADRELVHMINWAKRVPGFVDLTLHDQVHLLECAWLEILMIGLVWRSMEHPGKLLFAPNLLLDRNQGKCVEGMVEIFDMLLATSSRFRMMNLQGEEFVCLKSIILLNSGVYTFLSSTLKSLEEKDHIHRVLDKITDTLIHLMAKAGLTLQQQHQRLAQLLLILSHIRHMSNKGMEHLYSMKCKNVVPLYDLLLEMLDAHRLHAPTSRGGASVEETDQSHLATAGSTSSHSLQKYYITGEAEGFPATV
How it was run: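 A 17beta-estradiol challenge was applied right after compound transfer to ER-alpha-UAS-bla HEK293 cells previously kept in charcoal-stripped serum. Plates stood 18 hr at 37C and 5% CO2; fluorescence was read following 2 hr FRET substrate loading at room temperature.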

[5] = qHTS assay to identify small molecule antagonists of the estrogen receptor alpha (ER-alpha) signaling pathway - cell viability counter screen (AID 743074; calls by dose curve;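 note: HEK293 cells carrying ER-alpha-UAS-bla reporter stimulated with 17beta-estradiol; nearly all actives have a fitted effect of over 45% in size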)
[6] = target: Estrogen receptor (Homo sapiens) (UniProt P03372); experiment: qHTS assay to identify small molecule agonists of the estrogen receptor alpha (ER-alpha) signaling pathway (AID 743075; calls by dose curve;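 note: HEK293 GripTite cells with ER-alpha and UAS-driven beta-lactamase reporter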; note: potency is the fitted concentration of half-maximal effect); conditions: HEK293 ER-alpha-UAS-bla, beta-lactamase FRET ratio, 18 h; activation: at 70.1 µM (top of the series)
[7] = target: Estrogen receptor (Homo sapiens) (UniProt P03372); experiment: qHTS assay to identify small molecule agonists of the estrogen receptor alpha (ER-alpha) signaling pathway using the BG1 cell line (AID 743079); conditions: BG1Luc4E2 cells, ERE-luciferase agonist, 22 h; note: nearly all actives have a fitted effect of over 20% in size; note: potency is the fitted concentration of half-maximal effect
[8] = qHTS assay to identify small molecule antagonists of the estrogen receptor alpha (ER-alpha) signaling pathway using the BG1 cell line (AID 743080; calls by dose curve;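 note: BG1 cells stimulated with 17beta-estradiol alongside compound; nearly all actives have a fitted effect of over 25% in size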; note: potency is the fitted concentration of half-maximal effect)
How it was run: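 BG1-Luc-4E2 cells (endogenous full-length ER-alpha, stable 4×ERE-luciferase) were starved 5 days in phenol-red-free medium with 10% charcoal-stripped FBS, plated 24 h, then given compound plus 17beta-estradiol for 21.5 h at 37 C; ONE-Glo luminescence read after 30 min.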

[9] = qHTS assay to identify small molecule antagonists of the estrogen receptor alpha (ER-alpha) signaling pathway using the BG1 cell line - cell viability counter screen (AID 743081);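 note: compound given together with 17beta-estradiol as the ER stimulus; nearly all actives have a fitted effect of over 45% in size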; note: potency is the fitted concentration of half-maximal effect
[10] = target: Aromatase (Homo sapiens) (UniProt P11511); experiment: qHTS assay to identify aromatase inhibitors (AID 743083); note: nearly all actives have a fitted effect of over 55% in size; note: potency is the fitted concentration of half-maximal effect
Chain of Aromatase (Homo sapiens) (P11511 whole entry, looked up): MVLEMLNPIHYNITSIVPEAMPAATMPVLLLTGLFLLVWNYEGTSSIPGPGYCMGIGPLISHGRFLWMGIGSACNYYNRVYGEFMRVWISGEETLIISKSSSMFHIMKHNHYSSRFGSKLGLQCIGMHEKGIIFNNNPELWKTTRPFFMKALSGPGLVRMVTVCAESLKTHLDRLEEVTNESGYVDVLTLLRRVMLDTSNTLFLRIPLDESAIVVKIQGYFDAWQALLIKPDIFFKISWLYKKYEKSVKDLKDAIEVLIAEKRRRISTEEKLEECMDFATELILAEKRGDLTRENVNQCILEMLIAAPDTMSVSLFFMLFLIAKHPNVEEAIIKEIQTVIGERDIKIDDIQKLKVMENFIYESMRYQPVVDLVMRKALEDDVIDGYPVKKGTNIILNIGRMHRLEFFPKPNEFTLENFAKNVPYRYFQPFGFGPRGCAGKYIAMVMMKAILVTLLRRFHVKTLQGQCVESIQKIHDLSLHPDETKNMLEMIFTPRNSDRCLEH

[11] = qHTS assay to identify aromatase inhibitors - cell viability counter screen (AID 743084);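 note: cells stimulated with testosterone during compound exposure; nearly all actives have a fitted effect of over 55% in size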; note: potency is the fitted concentration of half-maximal effect
[12] = qHTS assay to identify small molecule that activate the aryl hydrocarbon receptor (AhR) signaling pathway - cell viability counter screen (AID 743086); note: nearly all actives have a fitted effect of over 45% in size; note: potency is the fitted concentration of half-maximal effect
How it was run: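 HepG2-AhR-luc (HG2L7.5c1) cells, 4000/well, were preincubated 5 h at 37C, exposed to compound in qHTS format for 24 hr at 37C, then given CellTiter-Fluor for 30 min; viability was read as fluorescence in the reporter wells.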

[13] = target: Peroxisome proliferator-activated receptor gamma (Homo sapiens) (UniProt P37231); experiment: qHTS assay to identify small molecule agonists of the peroxisome proliferator-activated receptor gamma (PPARg) signaling pathway (AID 743094; active = well fitted activation curve with a large enough effect in the signal ratio in the repeat runs, not every such curve was filed as active; inconclusive = weak or mixed curves, or effect the other way; inactive = no such curve, though single readings can be large or run the other way; the % refers to the signal ratio)
Chain of Peroxisome proliferator-activated receptor gamma (Homo sapiens) (P37231 whole entry, looked up): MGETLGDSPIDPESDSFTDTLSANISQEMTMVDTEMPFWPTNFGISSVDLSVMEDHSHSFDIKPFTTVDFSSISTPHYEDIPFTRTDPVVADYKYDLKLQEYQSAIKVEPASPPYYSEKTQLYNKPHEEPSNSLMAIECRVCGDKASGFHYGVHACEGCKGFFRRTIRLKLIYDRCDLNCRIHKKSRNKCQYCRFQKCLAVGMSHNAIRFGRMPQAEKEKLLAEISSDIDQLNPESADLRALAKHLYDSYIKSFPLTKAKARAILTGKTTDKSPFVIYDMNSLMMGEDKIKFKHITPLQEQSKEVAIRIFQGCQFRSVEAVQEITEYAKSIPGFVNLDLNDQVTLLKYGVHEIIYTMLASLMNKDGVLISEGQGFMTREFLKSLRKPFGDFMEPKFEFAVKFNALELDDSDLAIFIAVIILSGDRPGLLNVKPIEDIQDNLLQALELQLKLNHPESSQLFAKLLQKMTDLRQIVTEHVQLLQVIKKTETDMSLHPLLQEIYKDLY
How it was run: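 Cells from the PPARg UAS-bla HEK293H line are plated and incubated 5 h at 37C. Compounds in DMSO are pinned in and left 17 h at 37C. LiveBLAzer B/G substrate is then added for 1 h at room temperature before fluorescence is measured.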

[14] = qHTS assay to identify small molecule antagonists of the peroxisome proliferator-activated receptor gamma (PPARg) signaling pathway - cell viability counter screen (AID 743194); note: nearly all actives have a fitted effect of over 55% in size; note: potency is the fitted concentration of half-maximal effect
How it was run: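 PPARg-UAS-bla HEK293H cells were plated, rested 5 h at 37 C, then treated with compounds plus rosiglitazone (50 nM final) for 17 h at 37 C; viability was then read by CellTiter-Glo luminescence after 30 min at room temperature.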

[15] = qHTS assay for small molecule agonists of the antioxidant response element (ARE) signaling pathway - cell viability counter screen (AID 743203; calls by dose curve; note: nearly all actives have a fitted effect of over 55% in size; note: potency is the fitted concentration of half-maximal effect)
How it was run: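 Cytotoxicity was tested in parallel with the ARE reporter screen. ARE-bla HepG2 cells were exposed to compounds for 16 hrs, and viability was taken from CellTiter-Glo luminescence.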

[16] = qHTS assay for small molecule activators of the heat shock response signaling pathway - cell viability counter screen (AID 743209); note: nearly all actives have a fitted effect of over 50% in size
How it was run: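 Cytotoxicity counter screen run in parallel with the HSE beta-lactamase reporter, using the same wells. HeLa HSE-bla cells received compound for 5 h at 37 C; ATP-based CellTiter-Glo luminescence was measured after 30 min at room temperature.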

[17] = target: Aryl hydrocarbon receptor (Homo sapiens) (UniProt P35869); experiment: qHTS assay to identify small molecule that activate the aryl hydrocarbon receptor (AhR) signaling pathway (AID 743085);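 note: HG2L7.5c1 human HepG2 liver cells with stably integrated DRE-driven firefly reporter; nearly all actives have a fitted effect of over 15% in size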
Chain of Aryl hydrocarbon receptor (Homo sapiens) (P35869 whole entry, looked up): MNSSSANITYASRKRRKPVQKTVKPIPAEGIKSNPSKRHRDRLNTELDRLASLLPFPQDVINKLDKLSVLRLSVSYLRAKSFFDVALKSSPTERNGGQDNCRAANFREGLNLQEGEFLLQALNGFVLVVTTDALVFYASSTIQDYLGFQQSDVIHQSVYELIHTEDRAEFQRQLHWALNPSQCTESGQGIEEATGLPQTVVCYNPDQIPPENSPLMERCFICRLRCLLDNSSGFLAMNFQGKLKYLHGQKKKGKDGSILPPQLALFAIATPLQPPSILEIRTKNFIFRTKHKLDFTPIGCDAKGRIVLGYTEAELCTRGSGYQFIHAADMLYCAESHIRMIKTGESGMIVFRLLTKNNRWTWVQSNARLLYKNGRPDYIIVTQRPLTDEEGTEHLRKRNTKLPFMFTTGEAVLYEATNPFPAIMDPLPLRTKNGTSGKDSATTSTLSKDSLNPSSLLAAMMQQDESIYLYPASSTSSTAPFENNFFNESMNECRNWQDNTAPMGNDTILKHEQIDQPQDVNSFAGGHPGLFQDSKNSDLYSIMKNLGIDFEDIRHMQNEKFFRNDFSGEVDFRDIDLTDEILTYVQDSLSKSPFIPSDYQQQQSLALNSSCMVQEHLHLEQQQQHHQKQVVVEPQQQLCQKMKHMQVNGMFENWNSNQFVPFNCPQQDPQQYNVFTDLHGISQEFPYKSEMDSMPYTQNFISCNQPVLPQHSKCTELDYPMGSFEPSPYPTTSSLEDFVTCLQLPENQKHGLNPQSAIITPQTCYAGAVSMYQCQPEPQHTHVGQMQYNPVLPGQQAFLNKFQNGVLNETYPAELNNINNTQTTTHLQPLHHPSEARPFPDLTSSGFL
How it was run: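 Luminescence read-out: ONE-Glo reagent, 30 min at room temperature, in HG2L7.5c1 HepG2 reporter cells treated 24 h at 37C. Viability was measured beforehand by CellTiter-Fluor fluorescence after 30 min at 37C.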

[18] = qHTS assay for small molecule activators of the heat shock response signaling pathway (AID 743210; active = well fitted activation curve with a large enough effect in the signal ratio in the repeat runs, with a control signal flat, not every such curve was filed as active; inconclusive = weak or mixed curves; the % refers to the signal ratio)
How it was run: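 Heat shock element–beta-lactamase HeLa reporter cells; qHTS with compounds for 5 h at 37 C; detection by FRET substrate fluorescence after 2.5 h at RT.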

[19] = target: Peroxisome proliferator-activated receptor gamma (Homo sapiens) (UniProt P37231); experiment: qHTS assay to identify small molecule antagonists of the peroxisome proliferator-activated receptor gamma (PPARg) signaling pathway (AID 743191; calls by dose curve; note: nearly all actives have a fitted effect of over 30% in size; note: potency is the fitted concentration of half-maximal effect)
How it was run: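 GeneBLAzer PPARg UAS-bla HEK293H cells carrying a UAS-driven beta-lactamase reporter were plated at 3000 cells/well, preincubated 5 h at 37C, then given compound for 17 h at 37C; LiveBLAzer B/G FRET substrate was read after 1 h at room temperature.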

[20] = qHTS assay for small molecule agonists of the antioxidant response element (ARE) signaling pathway (AID 743202; active = well fitted activation curve with a large enough effect in the signal ratio in the repeat runs, not every such curve was filed as active; inconclusive = weak or mixed curves, or effect the other way; inactive = no such curve, though single readings can be large or run the other way; the % refers to the signal ratio)
How it was run: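 Following a 16 h, 37 C exposure of reporter HepG2 cells (ARE-driven beta-lactamase, 2,000 cells/well) to compounds, FRET substrate was applied for 2 h at room temperature and fluorescence intensity recorded.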
% is set by controls: 0 for no effect and ±100 for the full control effect.

CCCCCCCCCCCCCCCS(=O)(=O)Oc1ccccc1
inactive: Potency [1] | Potency [2] | Potency [3] | Potency [4] | Potency [5] | Potency [6] | activation ([7]; at 70.3 µM (top of the series)) -9.91% | Potency [8] | Potency [9] | Potency [10] | Potency [11] | Potency [12] | Potency [13] | Potency [14] | Potency [15] | Potency [16]

COc1ccc(-c2ccc3cc(C(=O)O)ccc3c2)cc1C12CC3CC(CC(C3)C1)C2
inactive: Potency [3] | Potency [5] | Potency [6] | activation ([7]; at 70.3 µM (top of the series)) -4.61% | Potency [9] | Potency [11] | Potency [17] | Potency [12] | Potency [13]
active: Potency [1] 1.68 µM | Potency [2] 1.33 µM | Potency [4] 7.56 µM [inconclusive] | Potency [8] 0.376 µM | Potency [14] 23.7 µM | Potency [15] 23.7 µM

Cn1cc(C(=O)[C@@H]2CCc3nc[nH]c3C2)c2ccccc21
inactive: Potency [1] | Potency [2] | Potency [3] | Potency [4] | Potency [5] | Potency [6] | activation ([7]; at 70.3 µM (top of the series)) 5.8% | Potency [8] | Potency [9] | Potency [10] | Potency [11] | Potency [17] | Potency [12] | Potency [13] | Potency [14] | Potency [15] | Potency [16]

Cc1cccc(S(=O)(=O)O)c1C
inactive: Potency [1] | Potency [2] | Potency [3] | Potency [4] | Potency [5] | Potency [6] | activation ([7]; at 70.3 µM (top of the series)) -6.85% | Potency [8] | Potency [9] | Potency [10] | Potency [11] | Potency [17] | Potency [12] | Potency [14] | Potency [15] | Potency [16] | Potency [18]

CCC(N)(CO)CO
inactive: Potency [1] | Potency [2] | Potency [3] | Potency [4] | Potency [5] | Potency [6] | activation ([7]; at 95 µM (top of the series)) -5.95% | Potency [8] | Potency [9] | Potency [10] | Potency [11] | Potency [17] | Potency [12] | Potency [13] | Potency [19] | Potency [14] | Potency [16] | Potency [18]

O=C(O)c1cc(O)c2c(c1)C(=O)c1cccc(O)c1C2=O
active: Potency [7] 39.7 µM
inactive: Potency [1] | Potency [2] | Potency [3] | Potency [4] | Potency [5] | Potency [6] | Potency [8] | Potency [10] | Potency [11] | Potency [17] | Potency [12] | Potency [14] | Potency [16] | Potency [18]

CCC(C)(C)C1CCCCC1OC(C)=O (stereo not drawn)
inactive: Potency [1] | Potency [2] | Potency [3] | Potency [4] | Potency [5] | Potency [6] | activation ([7]; at 70.3 µM (top of the series)) 7.91% | Potency [8] | Potency [9] | Potency [10] | Potency [11] | Potency [17] | Potency [12] | Potency [13] | Potency [19] | Potency [14] | Potency [15]

CC[C@H](c1ccc(O)cc1)[C@@H](CC)c1ccc(O)cc1
inactive and 27.3 µM (active): Potency [10]
54.5 µM (active) and inactive: Potency [15]
inactive: Potency [3] | Potency [4] | Potency [5] | Potency [9] | Potency [11] | Potency [17] | Potency [12] | Potency [13] | Potency [16]
active: Potency [1] 30.6 µM | Potency [2] 19.3 µM | Potency [6] 0.0002 µM [inconclusive] | activation [6] 38.2% [inconclusive] | activation ([7]; at 32.5 µM (top of the series)) 58.6% | activation ([7]; at 70.3 µM (top of the series)) -55.2% | Potency [8] 68.6 µM | Potency [19] 29.8 µM

NC(=O)NS(=O)(=O)c1ccc(N)cc1
inactive: Potency [1] | Potency [2] | Potency [3] | Potency [4] | Potency [5] | Potency [6] | Potency [8] | Potency [10] | Potency [11] | Potency [17] | Potency [12] | Potency [13] | Potency [19] | Potency [14] | Potency [20] | Potency [15] | Potency [16] | Potency [18]

CCN(CCC#N)c1ccc(N=Nc2c(Cl)cc([N+](=O)[O-])cc2Cl)cc1
inactive: Potency [3] | Potency [4] | Potency [5] | Potency [6] | activation ([7]; at 70.3 µM (top of the series)) -0.554% | Potency [8] | Potency [10] | Potency [17] | Potency [13] | Potency [14] | Potency [15] | Potency [16]
active: Potency [1] 24.3 µM | Potency [2] 24.3 µM | Potency [9] 27.3 µM | Potency [11] 24.3 µM | Potency [12] 27.3 µM

O=c1[nH]cnc2nc[nH]c12
inactive: Potency [1] | Potency [2] | Potency [3] | Potency [4] | Potency [5] | Potency [6] | activation ([7]; at 70.3 µM (top of the series)) 8.82% | Potency [8] | Potency [9] | Potency [10] | Potency [11] | Potency [12] | Potency [13] | Potency [14] | Potency [15] | Potency [16] | Potency [18]

Cc1cc2c(cc1C(F)(F)F)N(C(=O)Nc1ccc(Oc3cccnc3C)nc1)CC2
active: Potency [2] 22 µM | Potency [15] 34.9 µM
inactive: Potency [1] | Potency [3] | Potency [4] | Potency [5] | Potency [6] | Potency [9] | Potency [17] | Potency [12] | Potency [13] | Potency [14] | Potency [16]

CCCC/C=C/CCCCO
inactive: Potency [1] | Potency [2] | Potency [3] | Potency [4] | Potency [5] | Potency [6] | Potency [8] | Potency [10] | Potency [11] | Potency [12] | Potency [13] | Potency [14] | Potency [15] | Potency [16]
